Data taken from the supplement of paper PMC4466140.

Key:
Assay in all cases: SPOT peptide array binding signal intensity (averaged, normalized) (arbitrary units (background-subtracted, floor 0; scale differs between SH3 domains)); higher = stronger binding of the SH3 domain to the peptide
[1] = target: AgAbp1
Procedure, shortened: (§1)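 Cellulose membranes carried synthetic 15-mer peptides with cysteines swapped for serines. These were incubated overnight at 4°C with 10 μg/ml of GST-fused SH3 domains from four yeast species in TBS-based blocking buffer. Binding signal, detected with anti-GST antibody and quantified in Genespotter, is the normalized, background-subtracted spot intensity averaged over replicates, in arbitrary units specific to each domain.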

[2] = target: AgBbc1
Procedure, shortened: as §1

[3] = target: AgBem1-D1
Procedure, shortened: as §1

[4] = target: AgBzz1-D1
Procedure, shortened: as §1

[5] = target: AgBzz1-D2
Procedure, shortened: as §1

[6] = target: AgCyk3
Procedure, shortened: as §1

[7] = target: AgFus1
Procedure, shortened: as §1

[8] = target: AgHof1
Procedure, shortened: as §1

[9] = target: AgHse1
Procedure, shortened: as §1

[10] = target: AgLsb1
Procedure, shortened: as §1

[11] = target: AgLsb4
Procedure, shortened: as §1

[12] = target: AgMyo5
Procedure, shortened: as §1

[13] = target: AgNbp2
Procedure, shortened: as §1

[14] = target: AgRvs167
Procedure, shortened: as §1

[15] = target: AgSho1
Procedure, shortened: as §1

[16] = target: AgSla1-D1-D2
Procedure, shortened: as §1

[17] = target: AgSla1-D3
Procedure, shortened: as §1

[18] = target: CaAbp1-D1
Procedure, shortened: as §1

[19] = target: CaAbp1-D2
Procedure, shortened: as §1

[20] = target: CaBbc1
Procedure, shortened: as §1

[21] = target: CaBem1-D1
Procedure, shortened: as §1

[22] = target: CaBzz1-D1
Procedure, shortened: as §1

[23] = target: CaBzz1-D2
Procedure, shortened: as §1

[24] = target: CaCyk3
Procedure, shortened: as §1

[25] = target: CaFus1
Procedure, shortened: as §1

[26] = target: CaHof1
Procedure, shortened: as §1

[27] = target: CaHse1
Procedure, shortened: as §1

[28] = target: CaLsb1
Procedure, shortened: as §1

[29] = target: CaLsb4
Procedure, shortened: as §1

[30] = target: CaMyo5
Procedure, shortened: as §1

[31] = target: CaNbp2
Procedure, shortened: as §1

[32] = target: CaRvs167
Procedure, shortened: as §1

[33] = target: CaRvs167-3
Procedure, shortened: as §1

[34] = target: CaSho1
Procedure, shortened: as §1

[35] = target: CaSla1-D1-D2
Procedure, shortened: as §1

[36] = target: CaSla1-D3
Procedure, shortened: as §1

[37] = target: ScAbp1
Procedure, shortened: as §1

[38] = target: ScBbc1
Procedure, shortened: as §1

[39] = target: ScBem1-D1
Procedure, shortened: as §1

[40] = target: ScBzz1-D1
Procedure, shortened: as §1

[41] = target: ScBzz1-D2
Procedure, shortened: as §1

[42] = target: ScCyk3
Procedure, shortened: as §1

[43] = target: ScFus1
Procedure, shortened: as §1

[44] = target: ScHof1
Procedure, shortened: as §1

[45] = target: ScHse1
Procedure, shortened: as §1

[46] = target: ScLsb1
Procedure, shortened: as §1

[47] = target: ScLsb2
Procedure, shortened: as §1

[48] = target: ScLsb3
Procedure, shortened: as §1

[49] = target: ScLsb4
Procedure, shortened: as §1

[50] = target: ScMyo3
Procedure, shortened: as §1

[51] = target: ScMyo5
Procedure, shortened: as §1

[52] = target: ScNbp2
Procedure, shortened: as §1

[53] = target: ScPex13
Procedure, shortened: as §1

[54] = target: ScRvs167
Procedure, shortened: as §1

[55] = target: ScSho1
Procedure, shortened: as §1

[56] = target: ScSla1-D1-D2
Procedure, shortened: as §1

[57] = target: ScSla1-D3
Procedure, shortened: as §1

[58] = target: SpAbp1-D1
Procedure, shortened: as §1

[59] = target: SpBbc1
Procedure, shortened: as §1

[60] = target: SpBzz1-D1
Procedure, shortened: as §1

[61] = target: SpBzz1-D2
Procedure, shortened: as §1

[62] = target: SpCyk3
Procedure, shortened: as §1

[63] = target: SpHof1
Procedure, shortened: as §1

[64] = target: SpHof1-2
Procedure, shortened: as §1

[65] = target: SpHof1-3
Procedure, shortened: as §1

[66] = target: SpHse1
Procedure, shortened: as §1

[67] = target: SpLsb1
Procedure, shortened: as §1

[68] = target: SpLsb4
Procedure, shortened: as §1

[69] = target: SpMyo1
Procedure, shortened: as §1

[70] = target: SpNbp2
Procedure, shortened: as §1

[71] = target: SpPex13
Procedure, shortened: as §1

[72] = target: SpRvs167
Procedure, shortened: as §1

[73] = target: SpSla1-D1-D2
Procedure, shortened: as §1

[74] = target: SpSla1-D3
Procedure, shortened: as §1

NNQRRKPLLLNIGDH
SPOT peptide array binding signal intensity [1]: 108
SPOT peptide array binding signal intensity [2]: ≤ 0
SPOT peptide array binding signal intensity [3]: ≤ 0
SPOT peptide array binding signal intensity [4]: ≤ 0
SPOT peptide array binding signal intensity [5]: 54
SPOT peptide array binding signal intensity [6]: 0.5
SPOT peptide array binding signal intensity [7]: 305
SPOT peptide array binding signal intensity [8]: 6
SPOT peptide array binding signal intensity [9]: 1660
SPOT peptide array binding signal intensity [10]: ≤ 0
SPOT peptide array binding signal intensity [11]: ≤ 0
SPOT peptide array binding signal intensity [12]: 1
SPOT peptide array binding signal intensity [13]: 68.5
SPOT peptide array binding signal intensity [14]: 5.67
SPOT peptide array binding signal intensity [15]: 24.5
SPOT peptide array binding signal intensity [16]: 175
SPOT peptide array binding signal intensity [17]: 5.5
SPOT peptide array binding signal intensity [18]: 330
SPOT peptide array binding signal intensity [19]: 458
SPOT peptide array binding signal intensity [20]: ≤ 0
SPOT peptide array binding signal intensity [21]: ≤ 0
SPOT peptide array binding signal intensity [22]: ≤ 0
SPOT peptide array binding signal intensity [23]: ≤ 0
SPOT peptide array binding signal intensity [24]: 1.5
SPOT peptide array binding signal intensity [25]: 1030
SPOT peptide array binding signal intensity [26]: ≤ 0
SPOT peptide array binding signal intensity [27]: 21
SPOT peptide array binding signal intensity [28]: 0.5
SPOT peptide array binding signal intensity [29]: ≤ 0
SPOT peptide array binding signal intensity [30]: ≤ 0
SPOT peptide array binding signal intensity [31]: 528
SPOT peptide array binding signal intensity [32]: 12
SPOT peptide array binding signal intensity [33]: 35.8
SPOT peptide array binding signal intensity [34]: 420
SPOT peptide array binding signal intensity [35]: ≤ 0
SPOT peptide array binding signal intensity [36]: 2.25
SPOT peptide array binding signal intensity [37]: 442
SPOT peptide array binding signal intensity [38]: ≤ 0
SPOT peptide array binding signal intensity [39]: 3
SPOT peptide array binding signal intensity [40]: 16.5
SPOT peptide array binding signal intensity [41]: ≤ 0
SPOT peptide array binding signal intensity [42]: 33
SPOT peptide array binding signal intensity [43]: 272
SPOT peptide array binding signal intensity [44]: 0.5
SPOT peptide array binding signal intensity [45]: 1820
SPOT peptide array binding signal intensity [46]: ≤ 0
SPOT peptide array binding signal intensity [47]: ≤ 0
SPOT peptide array binding signal intensity [48]: 68
SPOT peptide array binding signal intensity [49]: ≤ 0
SPOT peptide array binding signal intensity [50]: ≤ 0
SPOT peptide array binding signal intensity [51]: ≤ 0
SPOT peptide array binding signal intensity [52]: 112
SPOT peptide array binding signal intensity [53]: ≤ 0
SPOT peptide array binding signal intensity [54]: 4.33
SPOT peptide array binding signal intensity [55]: 676
SPOT peptide array binding signal intensity [56]: 37
SPOT peptide array binding signal intensity [57]: ≤ 0
SPOT peptide array binding signal intensity [58]: 384
SPOT peptide array binding signal intensity [59]: 0.5
SPOT peptide array binding signal intensity [60]: 136
SPOT peptide array binding signal intensity [61]: ≤ 0
SPOT peptide array binding signal intensity [62]: ≤ 0
SPOT peptide array binding signal intensity [63]: 93.2
SPOT peptide array binding signal intensity [64]: 2.5
SPOT peptide array binding signal intensity [65]: 892
SPOT peptide array binding signal intensity [66]: 1730
SPOT peptide array binding signal intensity [67]: ≤ 0
SPOT peptide array binding signal intensity [68]: ≤ 0
SPOT peptide array binding signal intensity [69]: ≤ 0
SPOT peptide array binding signal intensity [70]: 133
SPOT peptide array binding signal intensity [71]: ≤ 0
SPOT peptide array binding signal intensity [72]: ≤ 0
SPOT peptide array binding signal intensity [73]: ≤ 0
SPOT peptide array binding signal intensity [74]: ≤ 0
